A number with no mark means an inactive call. Calls of active or inactive are those of the source. Unless noted, no stated cut-off is given here; in the data, active means inhibition above about 36%; inactive means the rest.

Test system in the first experiment: not listed separately
In words: compounds suppressing VP16-driven luciferase signal – cell-based, luminescence, high throughput, counter-screen for LRH-1 inverse agonist project (AID 651615; in the data active means inhibition above about 33%). As to conditions: Gal4-VP16 luciferase reporter cells, at 3.6 µM, hits give high values. (A counterscreen serves to expose hits that act by an unwanted route or on another target.)
As usually defined, the inhibition is the relative decrease from the control value, in per cent. Regarding `Cc1ccc(Nc2nc(N)nc(CCl)n2)c(C)c1`, the inhibition is 56% (active).

With `CC(C)(C)NCC(=Cc1ccccc1)C(=O)c1ccccc1`, the inhibition is 89.1% (active).

With `CCCNC1=C(N(C(C)=O)c2cccc(F)c2)C(=O)c2ccccc2C1=O`, the inhibition was 69.2% (active).

As to `CCOC(=O)c1ccc(NC(=O)c2ccc(C)c(S(=O)(=O)N3CCOCC3)c2)cc1`, the inhibition was 66% (active).

In the case of `NC(=S)NN=Cc1nccc2c(C(F)(F)C(F)(F)C(F)(F)F)cccc12`, the inhibition is 82.1% (active).

With `COC1=CC(=O)c2nc(Cl)ccc2C1=O`, the inhibition is 72.2% (active).

As to `COc1cccc2c1C(=O)c1c(O)c3c(c(O)c1C2=O)CC(O)(C(C)=O)CC3OC1CC(N(C)C)C(O)C(C)O1` (centres undefined), the inhibition is 96.3% (active).

As for `C[C@@H](C(=O)Nc1ccc2c(c1)OCCO2)n1c(=O)[nH]c2ccccc2c1=O`, the inhibition was -18.1%.

In a further experiment the test system is transactivating tegument protein VP16 (Human herpesvirus 1). In words: compounds suppressing VP16-driven luciferase signal – cell-based, luminescence, single concentration, counter-screen for SRC2 inhibitor project (AID 652007). As to conditions: cell-based VP16 transactivation luciferase reporter, at 8.9 µM, hits give high values.
With `Cc1cc(C(=O)COC(=O)c2ccccc2Br)c(C)n1CC1CCCO1` (centres undefined), the inhibition is 66.2% (active).

`CC1CCc2nc(N)c(C#N)c(-c3cccnc3)c2C1` (centres undefined): the inhibition is 15.6%.

Take `O=C(CCl)N(c1ccccc1)C1CCS(=O)(=O)C1` (centres undefined): the inhibition is 40.7% (active).

As to `CC(=O)OC[C@]12CC[C@H]3[C@@](C)(CC[C@H]4C(C)(C)CCC[C@]34C)[C@@H]1CC(C1=CC(=O)OC1O)O2` (some centres undefined), the inhibition was 96% (active).

As for `CC1CCCN(c2ncnc3c2cnn3-c2ccc(Cl)cc2)C1` (centres undefined), the inhibition is 82% (active).

In the case of `Cc1ccc(/C=C2\SC(=S)N(CCCC(=O)Nc3ccccn3)C2=O)cc1`, the inhibition was 58.3% (active).

In the case of `COc1ccc(-n2ncc3c(N(C)C4CCCCC4)ncnc32)cc1`, the inhibition was 42.7% (active).

On to `c1csc(CNc2ccc3c(c2)OCCO3)c1`, for which the inhibition is 60.7% (active).

Turning to `Cc1cc(C(=O)COC(=O)c2ccccc2O)c(C)n1Cc1cccs1`, the inhibition was 81% (active).

For `COc1ccccc1-c1nnc(Sc2nc([N+](=O)[O-])nn2C)o1`, the inhibition was 46.1% (active).

For `Nc1ccc(-c2cc3ccccc3oc2=O)cc1`, the inhibition is 67.1% (active).

For the compound `OCC1OC(n2ccc3c2ncn2ncnc32)C(O)C1O` (centres undefined), the inhibition is 12.2%.

Regarding `COc1ccc2cc3c(N)nn(C(=O)c4ccccc4[N+](=O)[O-])c3nc2c1`, the inhibition is 3.64%.

As to `O=C(CC1CS(=O)(=O)CC1CC(=O)Nc1ccc2c(c1)OCCO2)Nc1ccc2c(c1)OCCO2` (centres undefined), the inhibition was 46.5% (active).

Regarding `CC1CCC(C(C)C)C(OC(=O)Cn2c(-c3ccc(F)cc3)[n+](C)c3ccccc32)C1` (centres undefined), the inhibition was 26.2%.

In the case of `CC(C)Nc1ncnc2ccc(Br)cc12`, the inhibition was 20.2%.

Take `Nc1cc2ccncc2c2ccccc12`: the inhibition was 22.2%.

As for `Cc1ccc2oc(/N=C(\N)NC(=O)C(C)(C)C)nc2c1`, the inhibition is 77.6% (active).

`COC1=CC(=O)c2c(ccc3ncnc(N)c23)C1=O`: the inhibition was 37.5% (active).

As to `CC(C)(C)C(=O)/C(=C/c1ccncc1)n1cncn1`, the inhibition was 39.9% (active).

In the case of `O=c1c2ccccc2oc2cc(C#CC3(O)CCCCC3)ccc12`, the inhibition was -4.85%.

`Cc1cc(C(=O)CN2C(=O)c3ccccc3S2(=O)=O)c(C)n1CC1CCCO1` (centres undefined): the inhibition is 63.7% (active).

In the case of `CC(C)(C)OC(=O)NCCCCCc1cn([C@@H](CO)C(=O)NCCCCCCCCCCC(=O)N2CCN(C(=O)OC(C)(C)C)CC2)nn1`, the inhibition is 55% (active).

With `Clc1ccc(-n2ncc3c(N4CCCCCC4)ncnc32)cc1`, the inhibition was 57.4% (active).

Take `CC(=O)NC(c1ccc(C(C)C)cc1)c1ccc2cccnc2c1O` (centres undefined): the inhibition was -23.1%.

As to `Cc1ccc(C(=O)N/N=C/c2c(O)ccc3ccccc23)cn1`, the inhibition was -4.97%.

With `CCOc1cc(CNc2ccc3c(c2)OCCO3)cc(Br)c1OC`, the inhibition was 1.28%.

With `COc1cccc(-c2nnc3n2N=C(C(C)(C)C)CS3)c1`, the inhibition was 26.6%.

As for `Cc1ccc(C(=O)N/N=C/c2ccc([N+](=O)[O-])s2)cc1`, the inhibition is 82.5% (active).

Regarding `C=C1C(=O)C2=CC1CCC(=O)C1(C)CCC(OC(C)=O)C(C)(C)C1CC2O` (centres undefined), the inhibition is 33.9%.

Consider `COc1cccc(N2CCN(c3ncnc4c3cnn4-c3ccc(C)cc3C)CC2)c1`, for which the inhibition is 81.1% (active).

Consider `COc1cc(NC(=O)COc2cc(O)c3c(c2)OC(C)(C)CC3=O)cc(OC)c1OC`, for which the inhibition is 43.5% (active).

As for `Cc1ccc(Nc2nc(N)nc(CCl)n2)c(C)c1`, the inhibition was -27.8%.

With `CC(C)(C)NCC(=Cc1ccccc1)C(=O)c1ccccc1`, the inhibition is 72.5% (active).

In the case of `CCCNC1=C(N(C(C)=O)c2cccc(F)c2)C(=O)c2ccccc2C1=O`, the inhibition was 24.1%.

Take `CCOC(=O)c1ccc(NC(=O)c2ccc(C)c(S(=O)(=O)N3CCOCC3)c2)cc1`: the inhibition is 47.4% (active).

These data come from PubChem BioAssay.
